Inhibition data for 34 compounds are collected here from ChEMBL document CHEMBL1961873, “Compounds: GSK PKIS; Assays: Nanosyn kinase panel” (2012).

Structures are written as SMILES.

For the first experiment, the target named is Tyrosine-protein kinase HCK (Homo sapiens) (UniProt P08631). The settings on record: at 0.1 µM.
Chain of Tyrosine-protein kinase HCK (Homo sapiens) (P08631 2-526 limits assumed): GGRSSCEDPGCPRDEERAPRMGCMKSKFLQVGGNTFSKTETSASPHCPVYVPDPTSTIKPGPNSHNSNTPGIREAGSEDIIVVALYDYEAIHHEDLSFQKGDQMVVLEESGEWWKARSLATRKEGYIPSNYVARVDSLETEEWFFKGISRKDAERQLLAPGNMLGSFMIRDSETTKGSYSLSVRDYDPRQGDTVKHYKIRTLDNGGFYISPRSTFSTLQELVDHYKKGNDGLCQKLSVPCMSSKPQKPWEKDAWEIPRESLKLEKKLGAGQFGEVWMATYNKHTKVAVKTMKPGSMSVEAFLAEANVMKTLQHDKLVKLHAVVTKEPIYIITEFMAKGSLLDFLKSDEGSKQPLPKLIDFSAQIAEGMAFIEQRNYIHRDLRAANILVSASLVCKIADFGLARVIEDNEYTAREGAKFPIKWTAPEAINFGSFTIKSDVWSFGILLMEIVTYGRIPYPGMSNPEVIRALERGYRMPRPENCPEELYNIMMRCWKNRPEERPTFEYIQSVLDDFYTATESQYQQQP
One may read the inhibition as the drop in the measured response relative to a control, in per cent. For `COc1cc2ncn(-c3cc(OCc4cccs4)c(C(N)=O)s3)c2cc1OC`, the inhibition was 4.48%.

Take `COc1cc(C)c(N(C)C(=O)CN(C)C)cc1Nc1nc(Nc2cccc(F)c2C(N)=O)c2cc[nH]c2n1`: the inhibition was found to be 2.52%.

With `CN(C)CCCNc1nccc(-c2c(-c3ccc(F)cc3)nn3cc(C(F)(F)F)ccc23)n1`, the inhibition worked out at 3.12%.

Take `COc1cccc(/C=N/Nc2ncnc3c2cnn3-c2cccc(OC)c2)c1`: the inhibition stood at 4.96%.

Turning to `CCC(=O)Nc1ccc(C)c(-c2ccc(C(=O)NCC3CC3)cc2)c1`, the inhibition was found to be 5.93%.

For `CCS(=O)(=O)c1ccc(OC)c(Nc2ncc(-c3cccc(-c4ccccc4F)c3)o2)c1`, the inhibition was determined as 16.9%.

Regarding `C#Cc1cccc(Nc2ncnc3ccc(OCCCCNCCS(C)(=O)=O)cc23)c1`, the inhibition was determined as 11.1%.

As for `CS(=O)(=O)CCNCc1ccc(-c2ccc3ncnc(Nc4ccc(OCc5ccccc5)c(Br)c4)c3c2)o1`, the inhibition turned out to be 7.33%.

For `COc1cc2ncn(-c3cc(OCCc4ccccc4)c(C(N)=O)s3)c2cc1OC`, the inhibition turned out to be 2.34%.

`NS(=O)(=O)c1ccc(N/N=C2\C(=O)Nc3ccc(-c4cnco4)cc32)cc1`: the inhibition amounted to 5.08%.

In the case of `Cc1ccc(C(=O)NC2CCC2)cc1-c1ccc(C(=O)NCC2CC2)cc1`, the inhibition was found to be 4.64%.

`COc1ccc2cc(-c3c(-c4ccncc4)nc(-c4ccc([S+](C)[O-])cc4C)n3C)ccc2c1` (stereo not drawn): the inhibition is -0.56%.

As for `COc1cc(N2CCN(C(C)C)CC2)ccc1Nc1nc(Nc2ccc(F)cc2C(=O)NC[C@@H](O)CO)c2cc[nH]c2n1`, the inhibition came to 3.99%.

For the compound `COc1ccc2ncn(-c3cc(O[C@H](C)c4ccccc4Cl)c(C(N)=O)s3)c2c1`, the inhibition was 5.34%.

For `Fc1ccc(-c2nc3n(c2-c2ccncc2)CCS3)cc1`, the inhibition came to 4.65%.

On to `CN1CCN(CCCNc2nc3ccc(Oc4ccc(NC(=O)Nc5cc(C(F)(F)F)ccc5F)cc4)cc3[nH]2)CC1`, for which the inhibition was 4.66%.

For the compound `Fc1ccc(-c2c(-c3ccncc3)nc3n2CCS3)cc1`, the inhibition worked out at 2.36%.

Turning to `NCc1ccc(-n2c(-c3nonc3N)nc3cnccc32)cc1`, the inhibition worked out at 6.26%.

Take `CCS(=O)(=O)c1ccc(OC)c(Nc2ncc(-c3ccccc3Cl)o2)c1`: the inhibition was 4.06%.

Take `Fc1ccc(-c2ncn(C3CCNCC3)c2-c2ccnc(Oc3ccc(F)c(F)c3)n2)cc1`: the inhibition worked out at 5.11%.

`Fc1ccc(-c2ncn(C3CCNCC3)c2-c2ccnc(Oc3ccc(Oc4ccccc4)cc3)n2)cc1`: the inhibition worked out at 5.33%.

As for `C[C@@H](Oc1cc(-n2cnc3ccc(OC4CCN(C)CC4)cc32)sc1C(N)=O)c1ccccc1Cl`, the inhibition was found to be 6.15%.

For the compound `c1ccc(-c2n[nH]cc2-c2ccnc(-c3ccc(OCCN4CCOCC4)cc3)c2)nc1`, the inhibition is 1.69%.

As for `c1ccc(Oc2ccc(Nc3ncc(-c4ccccc4)o3)cc2)cc1`, the inhibition came to 3.85%.

For the compound `COc1cccc(-n2cnc3c(N/N=C/c4ccncc4)ncnc32)c1`, the inhibition amounted to 0.9%.

For `C[C@@H](Oc1cc(-n2cnc3ccc(OCC4CCN(C)CC4)cc32)sc1C(N)=O)c1ccccc1Cl`, the inhibition came to 8.11%.

Turning to `CCN(CC)Cc1ccc(Nc2nccc(-c3cnn4ncccc34)n2)cc1`, the inhibition was found to be 4.93%.

Consider `Cc1nnc(-c2ccc(C)c(-c3ccc(C(=O)NCc4ccc(Cl)cc4)cc3)c2)o1`, for which the inhibition worked out at 4.39%.

On to `O=C(Nc1n[nH]c2cc(-c3ccccc3)ccc12)C1CC1`, for which the inhibition worked out at 8.61%.

`COc1cc(Nc2ncc3c(C)nc(-c4cccc(Oc5ccccc5)c4)n3n2)cc(OC)c1OC`: the inhibition was determined as 3.59%.

For the compound `Clc1ccc(CNc2nccc(-c3cnn4ncccc34)n2)cc1`, the inhibition is 5.97%.

On to `CN(C)c1ccc2c(c1)/C(=C/Nc1ccc(S(N)(=O)=O)cc1)C(=O)N2`, for which the inhibition was found to be 4.88%.

Take `CNC(=O)c1cncc(/C=C/c2c(C)cccc2C)c1`: the inhibition is 17.2%.

For the compound `COc1cc(Nc2ncc3c(C)nc(-c4cccc(C(F)(F)F)c4)n3n2)cc(OC)c1OC`, the inhibition was found to be 6.2%.

For the next experiment the target is unchanged. The settings on record: at 1 µM.
For the compound `COc1cc2ncn(-c3cc(OCc4cccs4)c(C(N)=O)s3)c2cc1OC`, the inhibition is 23.4%.

As for `COc1cc(C)c(N(C)C(=O)CN(C)C)cc1Nc1nc(Nc2cccc(F)c2C(N)=O)c2cc[nH]c2n1`, the inhibition was 4.78%.

As for `CN(C)CCCNc1nccc(-c2c(-c3ccc(F)cc3)nn3cc(C(F)(F)F)ccc23)n1`, the inhibition came to 7.89%.

Take `COc1cccc(/C=N/Nc2ncnc3c2cnn3-c2cccc(OC)c2)c1`: the inhibition was 6.95%.

As for `CCC(=O)Nc1ccc(C)c(-c2ccc(C(=O)NCC3CC3)cc2)c1`, the inhibition came to 4.04%.

As for `CCS(=O)(=O)c1ccc(OC)c(Nc2ncc(-c3cccc(-c4ccccc4F)c3)o2)c1`, the inhibition stood at 64.4%.

With `C#Cc1cccc(Nc2ncnc3ccc(OCCCCNCCS(C)(=O)=O)cc23)c1`, the inhibition worked out at 20.5%.

Take `CS(=O)(=O)CCNCc1ccc(-c2ccc3ncnc(Nc4ccc(OCc5ccccc5)c(Br)c4)c3c2)o1`: the inhibition was 10.2%.

In the case of `COc1cc2ncn(-c3cc(OCCc4ccccc4)c(C(N)=O)s3)c2cc1OC`, the inhibition was 11.2%.

On to `NS(=O)(=O)c1ccc(N/N=C2\C(=O)Nc3ccc(-c4cnco4)cc32)cc1`, for which the inhibition turned out to be 23.3%.

Take `Cc1ccc(C(=O)NC2CCC2)cc1-c1ccc(C(=O)NCC2CC2)cc1`: the inhibition was found to be 6.65%.

For `COc1ccc2cc(-c3c(-c4ccncc4)nc(-c4ccc([S+](C)[O-])cc4C)n3C)ccc2c1` (stereo not drawn), the inhibition turned out to be 4.6%.

As to `COc1cc(N2CCN(C(C)C)CC2)ccc1Nc1nc(Nc2ccc(F)cc2C(=O)NC[C@@H](O)CO)c2cc[nH]c2n1`, the inhibition came out at 5%.

`COc1ccc2ncn(-c3cc(O[C@H](C)c4ccccc4Cl)c(C(N)=O)s3)c2c1`: the inhibition was determined as 5.31%.

In the case of `Fc1ccc(-c2nc3n(c2-c2ccncc2)CCS3)cc1`, the inhibition came out at 7.02%.

In the case of `CN1CCN(CCCNc2nc3ccc(Oc4ccc(NC(=O)Nc5cc(C(F)(F)F)ccc5F)cc4)cc3[nH]2)CC1`, the inhibition worked out at 9.14%.

`Fc1ccc(-c2c(-c3ccncc3)nc3n2CCS3)cc1`: the inhibition worked out at 4.87%.

As to `NCc1ccc(-n2c(-c3nonc3N)nc3cnccc32)cc1`, the inhibition came out at 10.4%.

On to `CCS(=O)(=O)c1ccc(OC)c(Nc2ncc(-c3ccccc3Cl)o2)c1`, for which the inhibition stood at 11.8%.

Turning to `Fc1ccc(-c2ncn(C3CCNCC3)c2-c2ccnc(Oc3ccc(F)c(F)c3)n2)cc1`, the inhibition is 4.68%.

Take `Fc1ccc(-c2ncn(C3CCNCC3)c2-c2ccnc(Oc3ccc(Oc4ccccc4)cc3)n2)cc1`: the inhibition is 8.1%.

As to `C[C@@H](Oc1cc(-n2cnc3ccc(OC4CCN(C)CC4)cc32)sc1C(N)=O)c1ccccc1Cl`, the inhibition is 13%.

Regarding `c1ccc(-c2n[nH]cc2-c2ccnc(-c3ccc(OCCN4CCOCC4)cc3)c2)nc1`, the inhibition came to 4.55%.

Turning to `c1ccc(Oc2ccc(Nc3ncc(-c4ccccc4)o3)cc2)cc1`, the inhibition stood at 5.01%.

Consider `COc1cccc(-n2cnc3c(N/N=C/c4ccncc4)ncnc32)c1`, for which the inhibition was 16.3%.

Take `C[C@@H](Oc1cc(-n2cnc3ccc(OCC4CCN(C)CC4)cc32)sc1C(N)=O)c1ccccc1Cl`: the inhibition turned out to be 29.6%.

As for `CCN(CC)Cc1ccc(Nc2nccc(-c3cnn4ncccc34)n2)cc1`, the inhibition was 13.5%.

Consider `Cc1nnc(-c2ccc(C)c(-c3ccc(C(=O)NCc4ccc(Cl)cc4)cc3)c2)o1`, for which the inhibition is 5.02%.

In the case of `O=C(Nc1n[nH]c2cc(-c3ccccc3)ccc12)C1CC1`, the inhibition came out at 15.8%.

As for `COc1cc(Nc2ncc3c(C)nc(-c4cccc(Oc5ccccc5)c4)n3n2)cc(OC)c1OC`, the inhibition was determined as 5.25%.

In the case of `Clc1ccc(CNc2nccc(-c3cnn4ncccc34)n2)cc1`, the inhibition was found to be 5.79%.

On to `CN(C)c1ccc2c(c1)/C(=C/Nc1ccc(S(N)(=O)=O)cc1)C(=O)N2`, for which the inhibition was 20.5%.

For `CNC(=O)c1cncc(/C=C/c2c(C)cccc2C)c1`, the inhibition is 58.9%.

Turning to `COc1cc(Nc2ncc3c(C)nc(-c4cccc(C(F)(F)F)c4)n3n2)cc(OC)c1OC`, the inhibition was 22.6%.
